The source of these data is PubChem BioAssay (NCATS).

Assay [1] in a line: qHTS Assay for Identifying Gametocytocidal Compounds (AID 743244; active = well fitted curve in the direction sought with a large enough effect; an effect the other way counts as inactive or inconclusive; note: potency is the fitted concentration of half-maximal effect;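 for max response: % is set by controls: 0 for no effect and ±100 for the full control effect; actives lower the fluorescent signal which means gametocytes are killed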). To be noted: P. falciparum 3D7 stage III-V gametocytes, alamarBlue, 72 h; max response: stronger effect = lower value. In short, it runs like this:
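P. falciparum 3D7 stage III–V gametocytes (20,000 cells/well) were exposed to compounds for 72 h at 37 °C, 5% CO2. AlamarBlue was then added for 24 h; decreased resorufin fluorescence (Ex 525/Em 598 nm) indicated loss of viability.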

A short description of assay [2]: qHTS profiling for inhibitors of Plasmodium falciparum (3D7) proliferation (AID 743322).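 Note: infected erythrocytes exposed to compound for 72 h before lysis; 100% = DMSO vehicle wells and 0% = 0.29 µM artemisinin.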 The following applies: P. falciparum 3D7 proliferation; at 28.7 µM (top of the series). In short, it runs like this:
(§1)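 Parasite DNA was quantified by SYBR Green I fluorescence (ex 485, em 535 nm) after overnight lysis in saponin/Triton buffer at room temperature. Cultures at 0.3% parasitemia and 2.5% hematocrit were first exposed to compound for 72 h at 37 C; signals were normalised to artemisinin (0.29 uM) and vehicle wells.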
In general terms: In qHTS, concentration-response curves come from the screen itself.

Assay [3] can be described thus: qHTS profiling for inhibitors of Plasmodium falciparum (DD2) proliferation (AID 743323). To be noted: lower = more inhibition; at 28.7 µM (top of the series). The procedure, abridged:
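Parasite proliferation measured via DNA-dye fluorescence, as uninfected erythrocytes lack DNA. Cultures at 0.3% parasitemia and 2.5% hematocrit incubated 72 h with compound; signal scaled between vehicle and 0.29 uM artemisinin wells.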

Assay [4] is described as follows: qHTS profiling for inhibitors of Plasmodium falciparum (HB3) proliferation (AID 743324; active = well fitted curve in the direction sought with a large enough effect; an effect the other way counts as inactive or inconclusive;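 note: 100% = DMSO vehicle wells and 0% = artemisinin-treated control wells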). To be noted: Plasmodium falciparum HB3 blood-stage proliferation; at 28.7 µM (top of the series). The procedure, abridged: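 SYBR Green fluorescence (485 ex/535 em) of lysed cultures, incubated overnight at room temperature in the dark, quantifies parasite DNA. Infected erythrocytes at 0.3% parasitemia and 2.5% hematocrit were exposed 72 h; values normalized to DMSO and 0.29 uM artemisinin controls.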

Assay [5] is described as follows: qHTS profiling of the MIPE4 collection as inhibitors of Plasmodium falciparum (3D7) proliferation (AID 743344).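 Note: scaled between DMSO vehicle wells and 0.29 µM artemisinin as full inhibition.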 The following applies: P. falciparum 3D7 in erythrocytes, SYBR Green DNA fluorescence, 72 h; at 28.5 µM (top of the series) unless noted. The procedure, abridged:
as §1

The nature of assay [6]: qHTS profiling of the MIPE4 collection as inhibitors of Plasmodium falciparum (DD2) proliferation (AID 743345). To be noted: P. falciparum Dd2 in erythrocytes, SYBR Green DNA, 72 h; at 28.5 µM (top of the series) unless noted. In short, it runs like this: as §1
Assay [7] is described as follows: qHTS profiling of the MIPE4 collection as inhibitors of Plasmodium falciparum (DD2) proliferation (Rep 2) (AID 743346). The following applies: P. falciparum Dd2 in erythrocytes, SYBR Green DNA, 72 h; at 28.5 µM (top of the series) unless noted. In short, it runs like this:
as §1

Assay [8] is described as follows: qHTS profiling of the MIPE4 collection as inhibitors of Plasmodium falciparum (HB3) proliferation (AID 743347).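 Note: plate controls were DMSO vehicle wells for no effect and artemisinin wells for full effect.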 To be noted: P. falciparum HB3 in erythrocytes, SYBR Green DNA, 72 h; at 28.5 µM (top of the series) unless noted. The procedure, abridged: as §1
A short description of assay [9]: High-throughput drug toxicity screening in the BPDCN cell line Gen2.2 (AID 1224824).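 Note: cells exposed to compounds for 48 h before reading.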 The following applies: Gen2.2 BPDCN cells; at 45.8 µM (top of the series) unless noted. In short, it runs like this:
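Seed 500 exponentially growing Gen2.2 cells/well; add compounds by pin tool; incubate 48 h, 37 °C, 5% CO2; add CellTiter-Glo, 15 min RT; read luminescence. % activity vs DMSO (100%) and bortezomib (0%).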

Assay [10] can be described thus: High-throughput drug toxicity screening in the BPDCN cell line Cal-1 (AID 1224825). To be noted: Cal-1 BPDCN cell viability, qHTS; at 45.8 µM (top of the series) unless noted. The procedure, abridged: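 Viability of the BPDCN line Cal-1 is measured as ATP-based luminescence (CellTiter-Glo) following 48 h incubation with compounds. Percent activity uses DMSO-treated wells as 100% and 9.2 uM bortezomib as 0%.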

A short description of assay [11]: qHTS assay for measurement of the activity of small molecule inhibitors on Zika virus induced Caspase-3 activity in human iPSC derived neural progenitor cells (hNPCs) (AID 1224857; active = well fitted curve in the direction sought with a large enough effect; an effect the other way counts as inactive or inconclusive; note: % of control where 0% means no effect; nearly all actives have a fitted effect of over 65% in size). In short, it runs like this:
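hNPCs seeded 350 cells/well, cultured 16–20 h; compounds added 1 h before ZIKV (2 FFU/cell), 37 C 6 h. Caspase-Glo 3/7 luminescence after 30 min RT; % inhibition from induction scaled to uninfected (0%) and infected (100%) wells.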

Assay [12] is described as follows: qHTS assay for measurement of the activity of small molecule inhibitors on Zika virus induced Caspase-3 activity in human astrocytoma cells (AID 1224859; active = well fitted curve in the direction sought with a large enough effect; an effect the other way counts as inactive or inconclusive;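 note: plate controls were ZIKV-infected untreated cells for no effect and uninfected cells for full effect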). In short, it runs like this: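 Luminescence read-out (Caspase-Glo 3/7, 30 min RT) of caspase activity in SNB-19 cells infected 6 h with ZIKV, 2 FFU/cell, after 1 h compound pretreatment; % inhibition from induction normalised to uninfected (0%) and infected (100%) wells.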

“And” between values parts separate entries of the source, which are not always exact repeats. Equal entries are not always repeated. Results filed as inconclusive are left out. The source made the active and inactive calls. Unless noted, the rule behind the calls is not given here.

As for `O=C(C=Cc1c(C(=O)O)[nH]c2cc(Cl)cc(Cl)c12)Nc1ccccc1`, the max response in [1] was 20.3% (inactive). In assay [2], the remaining parasite growth % (stronger effect = lower value) worked out at 118%. For the same compound, in assay [3], the activity, percent of control stood at 103%. Besides, the remaining proliferation (% of control), lower = more inhibition in [4] amounted to 99.1%. Further, the parasite growth, % of DMSO control in assay [5] came to 157%. In addition, the parasite growth remaining, % of DMSO control (lower = more inhibition) in assay [6] came to 107%. For the same compound, the parasite growth, % of control (lower = inhibition) in assay [7] was 159%. The compound also gave a growth, % of control in assay [8] of 188%. Besides, the cell viability, % of control (lower = more cytotoxic) in assay [9] worked out at 115%. In [10], this compound came in with a viability (% of control) of 98.9%. Moreover, the Potency entry in assay [11] and in assay [12] was “inactive” each time.
As to `Cn1c2cc(S(C)=O)sc2c2cnn(Cc3cccc(N)c3)c(=O)c21` (configuration not stated), in assay [1], the max response was 8.65% (inactive). In assay [2], the remaining parasite growth % (stronger effect = lower value) is 83.6% and 85.6%. Further, the activity, percent of control in assay [3] is 95% and 94.7%. For the same compound, the remaining proliferation (% of control), lower = more inhibition in assay [4] is 53.2% and 65.3%. The parasite growth, % of DMSO control in assay [5] was found to be 190%. Besides, the parasite growth remaining, % of DMSO control (lower = more inhibition) in assay [6] was 102%. For the same compound, the parasite growth, % of control (lower = inhibition) in assay [7] worked out at 77%. The compound also had a growth, % of control in assay [8] of 367%. The cell viability, % of control (lower = more cytotoxic) in assay [9] stood at 123%. The same compound displayed a viability (% of control) in assay [10] of 100%. In addition, the Potency entry in [11] and in assay [12] was “inactive” throughout.
Turning to `CCOC(=O)C1=C(C)NC2=C(C(=O)CC(C)(C)C2)C1c1ccc(-c2ccccc2)cc1` (configuration not stated), in assay [9], the cell viability, % of control (lower = more cytotoxic) is 5.24%. For the same compound, the viability (% of control) in assay [10] is 4.47%. Besides, the Potency result in assay [11] and in assay [12] was “inactive” each time.
Take `CCC(=C(c1ccccc1)c1ccc(OCCN(C)C)cc1)c1ccccc1`: the max response in [1] is -26.2% (inactive). The remaining parasite growth % (stronger effect = lower value) in [2] turned out to be 17.2%. The activity, percent of control in assay [3] was determined as 5.96%. Also, the remaining proliferation (% of control), lower = more inhibition in assay [4] stood at 8.11%. In addition, the parasite growth, % of DMSO control in [5] stood at 53.1%. For the same compound, the parasite growth remaining, % of DMSO control (lower = more inhibition) in [6] was 37.8%. The parasite growth, % of control (lower = inhibition) in assay [7] was determined as 31%. Further, the growth, % of control in assay [8] came to 69.7%. The cell viability, % of control (lower = more cytotoxic) in [9] was 31.7%. This compound also came in with a viability (% of control) in assay [10] of 23.2%. The Potency result in assay [11] and in assay [12] was “inactive” each time.
On to `CC(=O)OCC(=O)[C@@]1(O)[C@H](C)C[C@H]2[C@@H]3C=C(C)C4=Cc5c(cnn5-c5ccccc5)C[C@]4(C)[C@@H]3[C@@H](O)C[C@@]21C`, for which the max response in assay [1] was -18.2% (inactive). In addition, the remaining parasite growth % (stronger effect = lower value) in assay [2] is -0.774%. The activity, percent of control in assay [3] is -0.0557%. Also, the remaining proliferation (% of control), lower = more inhibition in [4] is -1.72%. This compound also showed a parasite growth, % of DMSO control in assay [5] of 6.78%. Also, the parasite growth remaining, % of DMSO control (lower = more inhibition) in assay [6] turned out to be 6.63%. The parasite growth, % of control (lower = inhibition) in assay [7] stood at 21.4%. For the same compound, in assay [8], the growth, % of control is 10.8%. Moreover, the cell viability, % of control (lower = more cytotoxic) in [9] was 102%. This compound returned a viability (% of control) in assay [10] of 45.8%. The Potency result in assay [11] and in assay [12] was “inactive” each time.
As to `CCN1CCN(CC(=O)Nc2ccc(-c3cccc4c(=O)cc(N5CCOCC5)oc34)c3sc4ccccc4c23)CC1`, the Potency in assay [1] was 29.6 µM (active). Moreover, the remaining parasite growth % (stronger effect = lower value) in [2] was -0.258%. Also, the activity, percent of control in assay [3] turned out to be 0.865%. In addition, the remaining proliferation (% of control), lower = more inhibition in [4] was 0.111%. This compound yielded a parasite growth, % of DMSO control in [5] of 5.76%. The parasite growth remaining, % of DMSO control (lower = more inhibition) in assay [6] turned out to be 6.58%. For the same compound, the parasite growth, % of control (lower = inhibition) in [7] stood at 16.5%. In assay [8], this compound displayed a growth, % of control of 7.23%. In addition, the cell viability, % of control (lower = more cytotoxic) in assay [9] amounted to 1.44%. Further, in assay [10], the viability (% of control) was 2.53%. The Potency result in assay [11] and in assay [12] was “inactive” in each case.
On to `Nc1nccc(Oc2ccc(NC(=O)c3c[nH]cc(-c4ccc(F)cc4)c3=O)cc2F)c1Cl`, for which, in assay [1], the max response is -5.48% (inactive). In addition, the remaining parasite growth % (stronger effect = lower value) in assay [2] was 7.57%. The activity, percent of control in [3] is 18.6%. Further, the remaining proliferation (% of control), lower = more inhibition in [4] was determined as 1.21%. The parasite growth, % of DMSO control in assay [5] is 4.72%. For the same compound, in assay [6], the parasite growth remaining, % of DMSO control (lower = more inhibition) was 50.4%. Also, the parasite growth, % of control (lower = inhibition) in [7] is 8.39%. Moreover, in assay [8], the growth, % of control worked out at 6.32%. The cell viability, % of control (lower = more cytotoxic) in [9] turned out to be 7.66%. The compound further showed a viability (% of control) in [10] of 5.21%. The Potency entry in assay [11] and in [12] was “inactive” in each case.
As for `Cc1cn2c(-c3cn[nH]c3)cnc2c(Nc2ccc(C(=O)N3CCNCC3)cc2F)n1`, the Potency in assay [1] is 23.5 µM (active). Also, the remaining parasite growth % (stronger effect = lower value) in [2] was 19.1%. In addition, the activity, percent of control in [3] stood at 12.6%. The remaining proliferation (% of control), lower = more inhibition in [4] was 11.9%. The compound further displayed a parasite growth, % of DMSO control in assay [5] of 5.87%. Besides, the parasite growth remaining, % of DMSO control (lower = more inhibition) in assay [6] is 11.4%. Besides, the parasite growth, % of control (lower = inhibition) in assay [7] amounted to 11.4%. The growth, % of control in assay [8] is 3.68%. Also, the cell viability, % of control (lower = more cytotoxic) in assay [9] was 99.1%. Besides, in assay [10], the viability (% of control) was 28.2%. Also, the Potency result in assay [11] and in assay [12] was “inactive” each time.
Take `CS(=O)(=O)N1CCN(Cc2cc3nc(-c4cccc5[nH]ncc45)nc(N4CCOCC4)c3s2)CC1`: the cell viability, % of control (lower = more cytotoxic) in assay [9] came out at 27.2%. In [10], this compound yielded a viability (% of control) of 27.7%. For the same compound, the Potency entry in [11] and in [12] was “inactive” each time.
